Assay results reported in PubChem BioAssay AID1159580 (chemical genetic matrix, 2015).
The whole screen tested about 5,500 compounds, of which about 2,000 (36%) were called active. Not shown: some 18% with an inconclusive outcome. Rule as the data show it: active = normalized growth mostly below about 0.91 (no sharp cut-off); inconclusive = no clear call, values can overlap the other calls; inactive = mostly above about 0.92. The list shows a part of the results.

Assay: chemical genetic growth profiling, strain panel (AID 1159580);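 also: tested at 20 µM; growth read once vehicle control cultures reached saturation at 30 °C; 1 = growth at the plate median or of vehicle wells; lower values mean less growth of the strain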
Settings: growth OD

Measured: normalized growth

O=C(O)c1cc(=O)c2c(OCC(O)COc3cccc4oc(C(=O)O)cc(=O)c34)cccc2o1
inactive: S. cerevisiae deletion strains, locus YKL009W, strain mrt4, hits give low values 1.01 | S. cerevisiae deletion strains, locus YKL068W, hits give low values 1.01 | S. cerevisiae deletion strains, locus YKL085W, strain MDH1 (second series), hits give low values 1.03 | S. cerevisiae deletion strains, locus YKL085W, strain MDH1, hits give low values 1.03 | S. cerevisiae deletion strains, locus YKL160W, strain elf1, hits give low values 0.972 | S. cerevisiae deletion strains, locus YKL190W, strain CNB1, hits give low values 1 | S. cerevisiae deletion strains, locus YKR001C, strain vps1, hits give low values 1.02 | S. cerevisiae deletion strains, locus YKR026C, strain gcn3, hits give low values 0.968 | S. cerevisiae deletion strains, locus YKR091W, strain srl3, hits give low values 0.983 | S. cerevisiae deletion strains, locus YLL001W, strain dnm1, hits give low values 0.935 | S. cerevisiae deletion strains, locus YLL026W, hits give low values 0.991 | S. cerevisiae deletion strains, locus YLL041C, strain sdh2, hits give low values 0.973 | S. cerevisiae deletion strains, locus YLR027C, strain aat2, hits give low values 0.983 | S. cerevisiae deletion strains, locus YLR039C, strain RIC1, hits give low values 1 | S. cerevisiae deletion strains, locus YLR058C, strain SHM2, hits give low values 1.01 | S. cerevisiae deletion strains, locus YLR102C, strain apc9, hits give low values 1.02 | S. cerevisiae deletion strains, locus YLR113W, strain HOG1, hits give low values 0.998 | S. cerevisiae deletion strains, locus YLR221C, strain rsa3, hits give low values 1.02 | S. cerevisiae deletion strains, locus YLR258W, strain gsy2, hits give low values 0.983 | S. cerevisiae deletion strains, locus YLR262C, strain YPT6 (second series), hits give low values 0.933 | S. cerevisiae deletion strains, locus YLR262C, strain YPT6, hits give low values 1.05 | S. cerevisiae deletion strains, locus YLR268W, strain sec22, hits give low values 1.04 | S. cerevisiae deletion strains, locus YLR320W, strain mms22, hits give low values 0.985 | S. cerevisiae deletion strains, locus YLR330W, strain CHS5, hits give low values 1.01 | S. cerevisiae deletion strains, locus YLR342W, strain FKS1 (second series), hits give low values 1.01 | S. cerevisiae deletion strains, locus YLR342W, strain FKS1, hits give low values 0.95 | S. cerevisiae deletion strains, locus YLR357W, strain rsc2, hits give low values 1.01 | S. cerevisiae deletion strains, locus YLR370C, strain arc18, hits give low values 0.974 | S. cerevisiae deletion strains, locus YLR371W, strain rom2, hits give low values 1.02 | S. cerevisiae deletion strains, locus YLR384C, strain iki3, hits give low values 0.961 | S. cerevisiae deletion strains, locus YLR418C, strain cdc73, hits give low values 1.02 | S. cerevisiae deletion strains, locus YML016C, strain PPZ1, hits give low values 1.01 | S. cerevisiae deletion strains, locus YML032C, strain rad52, hits give low values 1.02 | S. cerevisiae deletion strains, locus YML120C, strain ndi1, hits give low values 0.966 | S. cerevisiae deletion strains, locus YML124C, strain tub3, hits give low values 1.01 | S. cerevisiae deletion strains, locus YMR058W, strain fet3, hits give low values 0.967 | S. cerevisiae deletion strains, locus YMR078C, strain ctf18, hits give low values 1.04 | S. cerevisiae deletion strains, locus YMR125W, strain sto1, hits give low values 0.99 | S. cerevisiae deletion strains, locus YMR129W, hits give low values 0.975 | S. cerevisiae deletion strains, locus YMR205C, strain PFK2, hits give low values 0.982 | S. cerevisiae deletion strains, locus YMR223W, strain ubp8, hits give low values 1.03 | S. cerevisiae deletion strains, locus YMR231W, strain pep5, hits give low values 0.971 | S. cerevisiae deletion strains, locus YMR307W, strain GAS1, hits give low values 1.09 | S. cerevisiae deletion strains, locus YNL067W, strain RPL9B, hits give low values 1.01 | S. cerevisiae deletion strains, locus YNL071W, strain lat1, hits give low values 0.989 | S. cerevisiae deletion strains, locus YNL128W, strain TEP1, hits give low values 1.02 | S. cerevisiae deletion strains, locus YNL183C, strain NPR1, hits give low values 0.952 | S. cerevisiae deletion strains, locus YNL209W, strain ssb2, hits give low values 1.01 | S. cerevisiae deletion strains, locus YNL233W, strain BNI4, hits give low values 1.02 | S. cerevisiae deletion strains, locus YNL248C, strain rpa49, hits give low values 1 | S. cerevisiae deletion strains, locus YNL250W, strain rad50, hits give low values 1.07 | S. cerevisiae deletion strains, locus YNL271C, strain bni1, hits give low values 1.03 | S. cerevisiae deletion strains, locus YNL298W, strain CLA4, hits give low values 1.01 | S. cerevisiae deletion strains, locus YNL307C, strain MCK1, hits give low values 1.02 | S. cerevisiae deletion strains, locus YNL322C, strain KRE1 (second series), hits give low values 0.953 | S. cerevisiae deletion strains, locus YNL322C, strain KRE1, hits give low values 1.01 | S. cerevisiae deletion strains, locus YNR049C, strain mso1, hits give low values 0.967 | S. cerevisiae deletion strains, locus YNR052C, strain pop2, hits give low values 1.01 | S. cerevisiae deletion strains, locus YOL006C, strain TOP1, hits give low values 1.01 | S. cerevisiae deletion strains, locus YOL012C, strain htz1 0.937 | S. cerevisiae deletion strains, locus YOL147C, strain pex11, hits give low values 1.03 | S. cerevisiae deletion strains, locus YOR001W, strain rrp6, hits give low values 0.936 | S. cerevisiae deletion strains, locus YOR061W, strain CKA2, hits give low values 1.01 | S. cerevisiae deletion strains, locus YOR069W, strain VPS5, hits give low values 1.01 | S. cerevisiae deletion strains, locus YOR070C, strain gyp1, hits give low values 0.987 | S. cerevisiae deletion strains, locus YOR080W, strain dia2, hits give low values 0.968 | S. cerevisiae deletion strains, locus YOR083W, strain WHI5, hits give low values 0.961 | S. cerevisiae deletion strains, locus YOR106W, strain vam3, hits give low values 0.957 | S. cerevisiae deletion strains, locus YOR136W, strain idh2, hits give low values 1.03 | S. cerevisiae deletion strains, locus YOR144C, strain elg1, hits give low values 1.02 | S. cerevisiae deletion strains, locus YOR184W, strain ser1, hits give low values 1.03 | S. cerevisiae deletion strains, locus YOR231W, strain MKK1, hits give low values 1 | S. cerevisiae deletion strains, locus YOR265W, strain rbl2, hits give low values 0.984 | S. cerevisiae deletion strains, locus YOR270C, strain vph1, hits give low values 0.946 | S. cerevisiae deletion strains, locus YOR290C, strain snf2, hits give low values 1.02 | S. cerevisiae deletion strains, locus YOR316C, strain cot1, hits give low values 1.03 | S. cerevisiae deletion strains, locus YPL051W, strain arl3, hits give low values 0.99 | S. cerevisiae deletion strains, locus YPL055C, strain LGE1, hits give low values 1.01 | S. cerevisiae deletion strains, locus YPL078C, strain atp4, hits give low values 0.933 | S. cerevisiae deletion strains, locus YPL106C, strain sse1, hits give low values 1 | S. cerevisiae deletion strains, locus YPL240C, strain hsp82, hits give low values 1 | S. cerevisiae deletion strains, locus YPL241C, strain CIN2, hits give low values 1.01 | S. cerevisiae deletion strains, locus YPL256C, strain CLN2, hits give low values 1 | S. cerevisiae deletion strains, locus YPR119W, strain clb2, hits give low values 1.03 | S. cerevisiae deletion strains, locus YPR141C, strain kar3, hits give low values 1.03 | S. cerevisiae deletion strains, locus YPR163C, strain tif3, hits give low values 1.02 | S. cerevisiae deletion strains, locus YPR167C, strain met16, hits give low values 1.03 | S. cerevisiae deletion strains, strain wtn01, hits give low values 0.999 | S. cerevisiae strains, strain wild type, hits give low values 1.01
